In the OligoGym collection:

What follows are sequences tested against SLC39A12 (assay: pooled miR-30 sensor sort-seq; sequence = guide strand). Conditions: shRNA.
Also: reference of the scale not given here.

Sequence	sensor-assay potency score (higher = more potent)
TTTGATACAAGTACTTCTGGTC	0.47
TTTTGATACAAGTACTTCTGGT	-0.57
TTGCTTGTCACTTAACTTGCTT	-0.0821
TTTTTGATACAAGTACTTCTGG	0.0669

What follows are sequences tested against SLC39A3 in the same assay as above. Conditions: shRNA.

Sequence	sensor-assay potency score (higher = more potent)
TTTCTGGACACTAGGCACGAGG	-1.43
AAAATCTGTCTCGATGATCTTC	0.079
TACCTTTTCCCTCACAGCGGGC	-1.41
TTGCAGAGAGAGAGGATCTTTT	-0.914
TAGGTGGGTAGTCTGGTCTGAT	-0.578
TAGTCGGTGCTGATGTGGCCGA	-1.33
TCTGTCTCGATGATCTTCACGG	-0.084
TCAGTGTTGAAAATGCATCAGA	-0.941
TTAAAAAGTAGCAGTGCTCTGA	0.00339
TGATTATCAGGTGACAACCGAC	-1.07
TGTCTCGATGATCTTCACGGGG	-0.768
TTACCTTTTCCCTCACAGCGGG	-0.333
